# Data: PubChem BioAssay AID504848 (National Center for Advancing Translational Sciences (NCATS), 2011)
# About 1,400 (61%) of roughly 2,300 compounds were called active. Inconclusive results (about 29%) are left out. Calls come from the whole dose curve; as a rule, active = well fitted inhibition curve with a large enough effect; inconclusive = small, poorly fitted or top-dose-only effect, or effect the other way; inactive = no such curve, though single readings can be large or run the other way. So high a share suggests a set chosen from earlier hits. The list shows a part of the results.
# Assay: Confirmation screen for delayed death inhibitors of the malarial parasite plastid, 96 hour incubation; note: nearly all actives have a fitted effect of over 60% in size
# Conditions: P. falciparum luciferase growth in erythrocytes; series mostly up to 28.7 µM
# Outline: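 Erythrocytes infected with luciferase-expressing P. falciparum (2% hematocrit, 0.1% parasitemia final) in RPMI 1640 with 0.5% Albumax, exposed to compounds 96 h at 37 C, 5% CO2. Growth inhibition read as decreased luciferase luminescence.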
# Potency is the fitted concentration of half-maximal effect.
row,SMILES,Potency
1,C/C=C(\C)C(=O)NCCN1C2=NC[C@H](C(C)C)N2C[C@H]1Cc1ccc(O)cc1,5.62 µM (active)
2,Cc1cccc(/C=C/C(=O)c2ccc(NC3=NCCCS3)cc2)c1,11.2 µM (active)
3,CCc1ccc(/C=C/c2c[nH]c3ccccc23)[n+](CC)c1,0.0501 µM (active)
4,CN1c2ccccc2C(C)(C)C12CC(c1ccc(S(=O)(=O)N3CCCCC3)cc1)=NO2 (stereo unspecified),5.01 µM (active)
5,CCOc1ccccc1CNC(=O)CN1C(=O)CSc2ccc(S(=O)(=O)N3CCOCC3)cc21,8.91 µM (active)
6,CC(C)C1N=C(c2ccc3c(c2)OCO3)CC(c2ccccc2O)N1 (stereo unspecified),14.1 µM (active)
7,O=C(CSc1nc2c(sc3ccccc32)c(=O)n1-c1ccccc1)NCc1ccco1,12.6 µM (active)
8,COc1cccc(NC(=O)CSc2nc3n[nH]c(C)c3c(=N)n2-c2cccc(OC)c2)c1,6.31 µM (active)
9,COc1ccc(NC(=O)CCCn2nc(C)c3c(C)n(-c4ccccc4)nc3c2=O)cc1,11.2 µM (active)
10,CCCCSc1nnc(-c2cc3c(C(F)(F)F)nn(C)c3s2)n1C,10 µM (active)
11,CCC1CCCCN1CCCNC(=O)CNC(=O)c1nn(-c2ccc(OC)c(Cl)c2)c(=O)c2ccccc12 (stereo unspecified),6.31 µM (active)
12,Cc1cc(C)n(Cc2ccc(C(=O)N/N=C/c3ccc(-c4ccc([N+](=O)[O-])cc4)o3)o2)n1,5.01 µM (active)
13,O=C(Nc1ccccc1SCC1CSc2nc3ccccc3c(=O)n21)c1ccccc1 (stereo unspecified),12.6 µM (active)
14,CCCCn1c(C2CCCCC2)nc2cc3[nH]c(=O)c(C(C)C)nc3cc21,11.2 µM (active)
15,Cc1nn(-c2ccccc2)c(N2CCCC2)c1/C=N/NC(=O)c1ccccc1O,3.98 µM (active)
16,Cc1ccc(CN2CCC(n3nccc3NC(=O)c3ccccc3C)CC2)o1,12.6 µM (active)
17,Nc1nonc1-n1nnc(C(=O)N/N=C/c2cccc(Cl)c2)c1-c1ccc2c(c1)OCO2,0.0708 µM (active)
18,Cc1ccc(CS(=O)(=O)Cc2ccc(C(=O)NC3CCCC3)o2)cc1,10 µM (active)
19,C=CCNC(=O)c1cnc2n(c1=O)CCS2,inactive

row,SMILES,Potency
1,Cc1ccc(-n2c(-c3ccc(Cl)cc3)c[n+]3c2CCC3)cc1,0.0398 µM (active)
2,O=C(c1ccco1)N1CCN(C(=O)C2CCCc3c2[nH]c2ccc(Cl)cc32)CC1 (stereo unspecified),12.6 µM (active)
3,CCCCCCCOc1ccc(C2(C)NC(=O)NC2=O)cc1 (stereo unspecified),8.91 µM (active)
4,O=S(=O)(Nc1ccc(O)c(Sc2nc3ccccc3s2)c1)c1cccc2ccccc12,12.6 µM (active)
5,Brc1ccc2[nH]c3c(c2c1)CCC3,inactive
6,CC(C)(C)C1C/C(=C/c2ccccn2)C(=O)/C(=C/c2ccccn2)C1 (stereo unspecified),0.158 µM (active)
7,CCS(=O)(=O)c1nc(S(=O)(=O)c2ccc(C)cc2)c(N2CCC3(CC2)OCCO3)s1,10 µM (active)
8,COc1ccc(C)cc1NC(=O)C(Sc1nnc(Nc2cc(C)ccc2OC)s1)c1ccccc1 (stereo unspecified),14.1 µM (active)
9,Cc1c(OCC(=O)NCC(O)c2ccccc2)ccc2c3c(c(=O)oc12)CCC3 (stereo unspecified),10 µM (active)
10,CCCC(=O)Nc1nnc(CC(=O)N2CCCC2)s1,inactive
11,CCCCn1c(=O)[nH]c(=O)c2c1nc(Cn1ncc(Cl)c(Cl)c1=O)n2CCC,10 µM (active)
12,O=c1[nH]c(C2CCN(S(=O)(=O)c3cccc([N+](=O)[O-])c3)CC2)nc2c1nnn2Cc1ccccc1,8.91 µM (active)
13,Cc1cc(=O)oc2c3c(cc(OCC(=O)Nc4cccnc4)c12)OC(C)(C)CC3,1.26 µM (active)
14,COCCNCC(=O)NC12CC3CC(CC(C3)C1)C2,inactive
15,CC(=O)N1CCN(S(=O)(=O)c2cccc(C(=O)NCCC3=CCCCC3)c2)CC1,12.6 µM (active)
16,CCOC(=O)C1=C(C)N=c2s/c(=C\c3ccc(OCC(=O)O)cc3)c(=O)n2C1c1ccc(OC(C)C)cc1 (stereo unspecified),2.51 µM (active)
17,COCCN(C(=S)Nc1ccc(OC)c(Cl)c1)C1CCN(C(C)C)CC1,11.2 µM (active)
18,O=C(CCc1ccccc1)NNC(=O)c1ccccn1,6.31 µM (active)
19,COc1ccc(NC(=O)c2ccc(CN3CCN(c4ccccc4)CC3)cc2)cc1OC,12.6 µM (active)

row,SMILES,Potency
1,COC(=O)c1ccc(Sc2nnnn2-c2ccccc2)c([N+](=O)[O-])c1,12.6 µM (active)
2,Cc1sc(NC(=O)c2c(F)cccc2F)nc1-c1ccccc1,inactive
3,COc1ccc(-c2c(-c3ccc(OC)c(C)c3O)n[nH]c2C)cc1,10 µM (active)
4,CCOC(=O)c1ccc(Nc2nc(=O)c3cccnc3s2)cc1,inactive
5,O=C(c1ccc(Cl)cc1)C(Cn1cncn1)C(Sc1ccccc1)c1ccccc1 (stereo unspecified),12.6 µM (active)
6,Cc1cccc(-n2ncc3c2CCCC3NC(=O)C2=CC(=O)CC(C)(C)O2)c1C (stereo unspecified),12.6 µM (active)
7,O=C(CCl)c1ccc2c(c1)CCN2C(=O)C1CCCCC1,11.2 µM (active)
8,CC(=O)/C=C/c1ccccc1Oc1c(F)c(F)nc(F)c1F,3.16 µM (active)
9,C/C(CC(=O)NC1CCCCC1)=N\NC(=O)COc1ccc(C)cc1Br,15.8 µM (active)
10,Cc1cccc(Nc2nc3c(S(=O)(=O)c4ccccc4)nnn3c3ccccc23)c1C,3.98 µM (active)
11,O=C(c1ccc([N+](=O)[O-])cc1)n1nc(-c2ccccc2)nc1NCc1ccc(F)cc1,10 µM (active)
12,Cc1cc(=O)oc2c1ccc1oc(/C(=N/O)c3ccccc3)c(C)c12,4.47 µM (active)
13,CC(C)c1ccc(/C=C2\SC(=S)N(CCC(=O)N3CCCCC3CCO)C2=O)cc1 (stereo unspecified),1.26 µM (active)
14,O=C(COc1ccccc1Cl)NC(=S)N1CCc2ccccc21,14.1 µM (active)
15,CCOC(=O)CSc1nnc(CNc2nc(-c3ccccc3)cs2)n1C,10 µM (active)
16,O=C(Nc1ccc(N2CCN(C(=O)c3cccs3)CC2)cc1)c1ccc([N+](=O)[O-])o1,2.24 µM (active)
17,COc1ccc(/C=C/C(=O)c2ccccc2)cc1Cn1nnc2ccccc21,6.31 µM (active)
18,CCOc1ccc(CNC(=O)c2cc3oc4ccccc4c3n2C)cc1,inactive
